High-throughput results: PubChem, National Center for Advancing Translational Sciences (NCATS)
D1 potentiator = Potentiators of Human D1 Dopamine Receptor: qHTS. HEK293 TREx D1 cells, calcium flux, dopamine EC20 potentiation. 0.036% of 360,000 active. potentiation, % at 10 µM; in the data active = potentiation above about 30%; note: 0% is about no effect
D1 antag = Antagonist of Human D 1 Dopamine Receptor: qHTS. 3.2% of 360,000 active. HEK293 TREx D1 cells, calcium flux, dopamine EC80; stronger effect = lower value. D(1A) dopamine receptor (Homo sapiens), P21728. activity change, negative = inhibition, % at 10 µM; in the data active = activity change below about -30%; note: % is set by controls: 0 for no effect and ±100 for the full control effect
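After overnight tetracycline induction at 30 C, force-coupled D1 HEK293 cells took up a no-wash calcium dye at room temperature. Compounds were added and monitored 180 s, and the response to EC80 dopamine was then recorded.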
D3 antag = qHTS of D3 Dopamine Receptor Antagonist: qHTS; max response, negative = inhibition, %; D(3) dopamine receptor (Homo sapiens), P35462; D3R cells, DiscoveRx beta-arrestin luminescence, antagonist mode; stronger effect = lower value; 2.5% of 360,000 active; AID 652054, 2013; in the data active = max response below about -50%; inconclusive = no clear call, values can overlap the other calls; note: % is set by controls: 0 for no effect and ±100 for the full control effect
Target sequence (P35462 whole entry, looked up): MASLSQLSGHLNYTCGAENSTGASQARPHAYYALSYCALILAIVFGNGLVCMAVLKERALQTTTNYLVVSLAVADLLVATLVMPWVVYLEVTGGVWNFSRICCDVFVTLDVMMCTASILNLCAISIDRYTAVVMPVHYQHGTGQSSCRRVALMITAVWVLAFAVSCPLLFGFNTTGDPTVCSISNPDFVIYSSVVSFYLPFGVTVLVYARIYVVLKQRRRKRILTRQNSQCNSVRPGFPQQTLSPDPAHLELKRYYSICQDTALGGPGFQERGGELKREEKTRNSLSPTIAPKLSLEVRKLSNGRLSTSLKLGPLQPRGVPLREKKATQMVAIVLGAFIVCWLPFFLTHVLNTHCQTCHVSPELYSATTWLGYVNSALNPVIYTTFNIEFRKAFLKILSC
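Cells expressing the human receptor were seeded at 1500 cells/well, incubated overnight at 37 degrees C in 5% CO2, then exposed to library compounds with dopamine controls for 90 minutes at 37 degrees C before luminescent detection.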
D3 ag = qHTS of D3 Dopamine Receptor Agonist: qHTS; D(3) dopamine receptor (Homo sapiens), P35462; D3R DiscoveRx beta-arrestin cells, luminescence, 90 min; max activation, %; 0.58% of 410,000 active; AID 652048, 2013; in the data active = max activation above about 30%; note: 0% is about no effect
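Cells at 1500/well, incubated overnight, then treated with pinned compounds (dopamine as control) for 90 min at 37 degrees C. DiscoveRx reagent added for 30 - 60 minutes at room temperature; luminescence read.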
D1 ag = Allosteric Agonists of the Human D1 Dopamine Receptor: qHTS | D(1A) dopamine receptor (Homo sapiens), P21728 | HEK293 T-REx D1 cells, calcium flux, agonist mode | activation, % at 2 µM | 1% of 360,000 active | AID 504660, 2011; in the data active = activation above about 30%; note: 0% is about no effect
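Inducible HEK293 T-REx D1 cells, force-coupled to calcium signalling, were plated at 4000 cells/well with tetracycline and held overnight at 30 C. After no-wash calcium dye loading, compound-evoked calcium rise over 180 s flagged agonists.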
The depositor's hits bear a star; ? = inconclusive; nt = no result shown. Hits are enriched below; roughly 6% of the tested compounds scored in any of these assays.

SMILES	D1 potentiator	D1 antag	D3 antag	D3 ag	D1 ag
COC(=O)c1cc(OC)c(OC)cc1NC(=S)NC(=O)c1ccco1	-4	-38*	-30	1	0
CCN(c1ccccc1)S(=O)(=O)c1ccc(OCc2c(C)noc2C)cc1	-7	-32*	0	0	16
NC(N)=NS(=O)(=O)c1ccc(N)cc1	-2	-75*	-54*	-90	1
CCCc1cc(N2CCCC(C(=O)Nc3c(OC)cccc3OC)C2)n2ncnc2n1 (centres undefined)	-2	-2	-5	31*	2
CCc1cccc(NC(=O)C2Cc3ccccc3N2C(=O)c2ccccc2)c1 (centres undefined)	0	4	nt	-7	14
CN1C=CC(=O)[C@@H](O)[C@H]1c1ccccc1Br	nt	nt	12	8	nt
Cc1c(Cl)cccc1NC(=O)COCc1cc(-c2ccc3c(c2)OCO3)on1	5	-2	nt	1	13
CC(=O)Nc1cc(-c2cccc(C(=O)N(C)C)c2)cn2c(-c3cccc(C(F)(F)F)c3)cnc12	nt	nt	-6	-11	nt
Cc1ccc(Cl)cc1N1CCN(C(=O)c2cnn(-c3ccc(Cl)cc3)c2C2CCNCC2)CC1	-2	-2	nt	-22	38*
CCc1ccccc1NC(=O)Nc1ccc2snnc2c1	-4	-19	nt	0	33*
CC(C)N1CCN(CC2COc3ccccc3O2)CC1 (centres undefined)	-7	17	-50*	3	5
Cc1ccsc1C=C1C(=O)c2ccccc2C1=O	-1	4	-56*	-3	-1
CC(=O)c1ccc([N+](=O)[O-])c(CS(=O)(=O)c2ccc(Cl)cc2)c1	-2	5	1	4	15
CC(=O)NC(C)CCc1ccccc1 (centres undefined)	-1	17	-24	-6	4
CCOC1(OCC)N=C(N)C2(C#N)C(c3cccc(OC)c3OC)C12C#N (centres undefined)	-4	3	12	-13	2
Cc1nc2ccccc2c2nc(N)nn12	-10	-56*	12	3	0
CCOc1ccc(-c2nc(CSCC(=O)NCc3ccc(C)cc3)c(C)o2)cc1	-3	0	nt	8	5
c1ccc(Nc2nc(N3CCCCC3)nc(N3CCNCC3)n2)cc1	4	38	?	-23	42*
COc1ccc2oc(C(=O)OCC(=O)N3CCCC3=O)c(C)c2c1	-8	5	-1	-6	4
CC(=O)c1ccc(OC2(C)CCN(Cc3ccc4c(c3)OCCO4)C2)cc1 (centres undefined)	nt	nt	-69*	-10	nt
O=C1CCCc2cc(S(=O)(=O)N3CCCC(C(=O)NCc4ccccc4Cl)C3)ccc2N1 (centres undefined)	-6	-15	nt	4	0
Cc1cc(C(O)c2ncc(-c3cccc4ccccc34)[nH]2)ccc1F (centres undefined)	nt	nt	-29	4	nt
COC(=O)CSc1cccc2c1C(=O)CC2c1ccccc1 (centres undefined)	-5	-33*	5	1	7
Cc1nc2c(-c3ccccc3)c(C)[nH]n2c(=O)c1Cc1ccc(C(C)C)cc1	-3	24	nt	-31	1
CCCCCN1C(C(=O)c2ccccc2)=C(NC(=O)c2ccccc2Cl)c2ccccc2S1(=O)=O	0	5	nt	-23	1
SMILES	D1 potentiator	D1 antag	D3 antag	D3 ag	D1 ag
Cc1[nH]c2ccccc2c1C1(O)C(=O)N(Cc2ccccc2)c2ccc(Cl)cc21 (centres undefined)	-1	15	nt	2	0
CCOC(=O)COc1ccc(S(=O)(=O)Nc2ccc(C)cc2)cc1	-13	-15	27	2	45*
CC1CCN(S(=O)(=O)c2cn(C)c(=O)n(C)c2=O)CC1	-10	-61*	0	1	-2
CCOc1ccc(S(=O)(=O)Nc2cc(SCC(=O)O)c(O)c3ccccc23)cc1	7	0	-51*	-16	7
OCC1(Cc2ccc(F)cc2F)CCCN(Cc2ccc(Cl)cc2)C1 (centres undefined)	-4	-1	-83*	-21	3
NC[C@@H]1O[C@H](O[C@H]2[C@@H](O)[C@H](O[C@@H]3[C@@H](O)[C@H](N)C[C@H](N)[C@H]3O[C@H]3O[C@H](CN)[C@@H](O)[C@H](O)[C@H]3N)O[C@@H]2CO)[C@H](N)[C@@H](O)[C@@H]1O	nt	nt	nt	-2	nt
CCOC(=O)c1cc(-c2ccccc2)sc1NC(=O)C(C)OC(=O)c1cccnc1Cl (centres undefined)	3	-10	8	1	-1
CCC(=O)N1CCc2cc(S(=O)(=O)NCCC(=O)Nc3ccc(C)cc3)ccc21	0	-9	nt	1	-1
CC(=O)N1CCc2cc(CNS(=O)(=O)c3ccc(C(C)(C)C)cc3)ccc21	-3	-4	nt	0	11
COc1ccc(NC(=O)COC(=O)c2cc(SC)ccc2Cl)c(OC)c1	-9	1	-4	32*	4
Cc1cnc(C(=O)OCC(=O)Nc2ccc(Br)cc2F)cn1	-2	9	-11	-1	0
CCc1ccccc1NC(=O)c1cc2c(Cl)nc3ccccc3c2s1	-1	-5	nt	8	2
COc1ccc(N2CCN(C(=O)COC(=O)CNC(=O)c3ccc(C)cc3)CC2)cc1	-6	-16	19	1	2
Cc1ccccc1N1CCN(Cc2c(C#N)c3ccccc3n2C)CC1	2	-23	-57*	-18	2
CC1(C)S[C@@H]2[C@H](NC(=O)C(C(=O)Oc3ccc4c(c3)CCC4)c3ccccc3)C(=O)N2[C@H]1C(=O)O (some centres undefined)	nt	nt	nt	-11	nt
COC(=O)c1ccccc1NC(=O)Cn1c(=O)cc(C)c2c(C)nn(C)c21	-4	-20	nt	-8	11
COc1ccc(CNC(=S)Nc2cccc(F)c2)cc1	-4	1	5	0	7
CCCCNCCOCCSc1ccc(Cl)cc1	-6	-8	-81*	-7	17
CC1CCCC(C)N1C(=O)c1cc(-c2ccc3c(c2)OCO3)on1 (centres undefined)	-7	-21	2	-5	26
CCc1ccc(-c2cn3c(n2)SCC3)cc1	0	-86*	-27	-8	1
CCc1cc(C(=O)NNC(=S)Nc2ccccc2C)cs1	0	-5	-97*	-6	0
COc1ccc(N2CCN(c3ncccc3-c3nc(-c4ccccc4C)no3)CC2)cc1	-1	-31*	nt	8	5
Cc1ccc(C)c(CNC(=O)Nc2ccccc2)c1	4	2	-5	8	16
COc1ccc(/C=N/N2CCN(c3ccc(Cl)cc3)CC2)cc1	-2	-7	-2	-2	2
CCOC(=O)c1c(-c2ccccc2)csc1NC(=O)c1cccc(N2C(=O)CCC2=O)c1	4	-4	44	62*	5
COc1ccc(S(=O)(=O)N2CCCCCC2)cc1NC(=O)CN(C)Cc1ccc2c(c1)OCO2	-6	-9	-68*	-22	4
Cc1cc(=O)[nH]c(N=N/C(=N/Nc2ccccc2C)c2ccccc2)n1	-5	-11	?	-3	-2
